Activity calls are given as the source filed them. Rule for the calls: active = hit-call score of the fitted dose curve at least 0.9, where 1 is the maximum; inactive = score below 0.9.

The nature of test [1]: APR_HepG2_NuclearSize_72hr: Apredica 72-hour HepG2 Assay for Nuclear Size (AID 2282925). Conditions: high-content imaging, actives raise or lower the signal. In a few lines: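 HepG2; cpd 0.39–200 uM, 10 conc, duplicate; 72 h; DMSO 0.5% v/v; fix 3.7% formaldehyde 30 min RT; Triton permeabilization; Hoechst 2 ug/mL; HCS imaging 20x; nuclear diameter; gain/loss fit vs DMSO.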

The nature of test [2]: ATG_CRE_CIS: Attagene CIS-FACTORIAL HepG2 Assay for human cAMP Responsive Element (CRE) binding protein 3 (AID 2282926). Conditions: HepG2 CRE cis-reporter, Attagene multiplexed mRNA; actives raise or lower the signal. In a few lines: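 HepG2 cells transiently transfected with cis-element-driven multiple reporter transcription units; CRE reporter mRNA measured 24 h after dosing by RT-PCR, 6-FAM labelling, HpaI digestion and capillary electrophoresis. Bidirectional fit versus DMSO baseline.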

Test [3] has as its target CCAAT/enhancer-binding protein beta (Homo sapiens) (UniProt P17676). Description: ATG_C_EBP_CIS: Attagene CIS-FACTORIAL HepG2 Assay for human CCAAT/Enhancer Binding Protein (C/EBP) beta (AID 2282927). Conditions: HepG2 Attagene cis-factorial transcription factor reporter; actives raise or lower the signal. In a few lines:
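Endogenous C/EBPb-driven reporter transcripts measured in transfected human HepG2 cells at 24 h via RT-PCR and capillary electrophoresis of labelled fragments. Activity fitted in both directions relative to DMSO baseline.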

Test [4] in a line: ATG_CMV_CIS: Attagene CIS-FACTORIAL HepG2 Assay for human CMV (Internal Marker) (AID 2282928).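 Note: endpoint acts as a background internal control marker rather than a target.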 Particulars: HepG2 CMV promoter reporter, transcription factor profiling; actives raise or lower the signal. In a few lines:
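CMV internal-marker background readout in transiently transfected HepG2 cells bearing cis-regulated reporter units. Reporter mRNA is measured 24 h after dosing by RT-PCR and capillary electrophoresis, with bidirectional fitting against DMSO.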

A short description of test [5]: ATG_DR4_LXR_CIS: Attagene CIS-FACTORIAL HepG2 Assay for human Liver X Receptor (LXR), DR4 submotif (AID 2282929). Particulars: HepG2 Attagene DR4 cis-reporter, mRNA transcription; actives raise or lower the signal. In a few lines: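 The endpoint is DR4-element-driven reporter transcripts after 24 h chemical exposure of transfected HepG2 cells. These were measured via RT-PCR and capillary electrophoresis, and gain or loss of signal was fitted relative to DMSO controls.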

Test [6] is described as follows: ATG_AP_1_CIS: Attagene CIS-FACTORIAL HepG2 Assay for human Activator Protein 1 (AP-1) (AID 2282931). Conditions: HepG2 Attagene cis-factorial AP-1 reporter mRNA; actives raise or lower the signal. In a few lines: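 Readout is reporter transcript level from endogenous transcription factor activity, quantified by RT-PCR with fluorescent primer extension and capillary electrophoresis. Transiently transfected HepG2 cells, 24 h exposure. Curves fitted both directions versus DMSO.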

Test [7] is described as follows: ATG_AP_2_CIS: Attagene CIS-FACTORIAL HepG2 Assay for human Activator Protein 2 (AP-2) (AID 2282932). Conditions: HepG2 AP-2 cis-reporter, Attagene transcription factor profiling; actives raise or lower the signal. In a few lines: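 HepG2, transient MRTU transfection, cis-regulated reporters; 24 h compound exposure; RNA isolated, RT-PCR, 6-FAM labelling, HpaI digest, CE fluorescence. DMSO = negative control/baseline, bidirectional fit.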

The nature of test [8]: ATG_BRE_CIS: Attagene CIS-FACTORIAL HepG2 Assay for human Bone Morphogenetic Protein (BMP) Response Element (BRE) (AID 2282933). Particulars: HepG2 BMP response element reporter, Attagene transcription factor profiling; actives raise or lower the signal. In a few lines: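 Transient MRTU transfection of human HepG2 liver cells; 24 h compound treatment; total RNA isolated, reverse-transcribed, PCR-amplified, 6-FAM labelled, HpaI-cut, capillary electrophoresis. DMSO = negative control/baseline, bidirectional fit.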

Test [9] addresses Aryl hydrocarbon receptor (Homo sapiens) (UniProt P35869). Description: ATG_Ahr_CIS: Attagene CIS-FACTORIAL HepG2 Assay for human Aryl Hydrocarbon Receptor (Ahr) (AID 2282930). Particulars: HepG2 AhR cis-factorial reporter transcription; actives raise or lower the signal. A digest of the protocol:
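Reporter mRNA levels, quantified by RT-PCR and fluorescent capillary electrophoresis, reflect endogenous AhR transcriptional activity in HepG2 cells carrying transfected cis-promoter reporter constructs. Readout at 24 h post-dose; gain or loss fitted against DMSO baseline.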

Test [10] has as its target Retinoic acid receptor alpha (Homo sapiens) (UniProt P10276). Kind of test: ATG_DR5_RAR_CIS: Attagene CIS-FACTORIAL HepG2 Assay for human Retinoic Acid Receptor Alpha (RARE), DR5 submotif (AID 2282934). Particulars: HepG2 Attagene cis-factorial RARE DR5 reporter, mRNA; actives raise or lower the signal. In a few lines: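 Reporter transcripts from a DR5-regulated unit, measured via RT-PCR plus capillary electrophoresis, reflect endogenous RAR activity in transiently transfected human HepG2 liver cells. Exposure lasted 24 h; gain or loss of signal scored against DMSO.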

Chain of Aryl hydrocarbon receptor (Homo sapiens) (P35869 whole entry, looked up): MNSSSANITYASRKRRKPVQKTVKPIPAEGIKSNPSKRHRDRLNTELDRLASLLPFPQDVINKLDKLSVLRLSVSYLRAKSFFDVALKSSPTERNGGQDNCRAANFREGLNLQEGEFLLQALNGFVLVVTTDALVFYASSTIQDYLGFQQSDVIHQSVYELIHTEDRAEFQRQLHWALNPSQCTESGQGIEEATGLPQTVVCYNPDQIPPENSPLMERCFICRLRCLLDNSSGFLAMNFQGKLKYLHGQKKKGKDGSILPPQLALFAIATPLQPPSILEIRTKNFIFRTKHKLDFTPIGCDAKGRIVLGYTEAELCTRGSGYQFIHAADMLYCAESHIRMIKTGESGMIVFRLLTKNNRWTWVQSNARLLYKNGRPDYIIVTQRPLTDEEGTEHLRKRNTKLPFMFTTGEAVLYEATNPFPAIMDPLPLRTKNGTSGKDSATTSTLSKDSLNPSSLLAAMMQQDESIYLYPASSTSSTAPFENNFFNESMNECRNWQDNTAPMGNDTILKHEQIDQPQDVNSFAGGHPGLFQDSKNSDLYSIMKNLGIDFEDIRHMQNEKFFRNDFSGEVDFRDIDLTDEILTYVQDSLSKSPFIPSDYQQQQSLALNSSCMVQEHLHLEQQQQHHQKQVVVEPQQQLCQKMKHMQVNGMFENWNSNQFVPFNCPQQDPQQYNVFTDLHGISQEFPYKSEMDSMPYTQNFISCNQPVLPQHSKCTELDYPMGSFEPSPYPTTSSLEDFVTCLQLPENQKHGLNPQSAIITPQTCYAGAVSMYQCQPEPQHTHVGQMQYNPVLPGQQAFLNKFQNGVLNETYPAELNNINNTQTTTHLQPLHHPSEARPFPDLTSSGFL
Chain of CCAAT/enhancer-binding protein beta (Homo sapiens) (P17676 whole entry, looked up, the tested form may be a part): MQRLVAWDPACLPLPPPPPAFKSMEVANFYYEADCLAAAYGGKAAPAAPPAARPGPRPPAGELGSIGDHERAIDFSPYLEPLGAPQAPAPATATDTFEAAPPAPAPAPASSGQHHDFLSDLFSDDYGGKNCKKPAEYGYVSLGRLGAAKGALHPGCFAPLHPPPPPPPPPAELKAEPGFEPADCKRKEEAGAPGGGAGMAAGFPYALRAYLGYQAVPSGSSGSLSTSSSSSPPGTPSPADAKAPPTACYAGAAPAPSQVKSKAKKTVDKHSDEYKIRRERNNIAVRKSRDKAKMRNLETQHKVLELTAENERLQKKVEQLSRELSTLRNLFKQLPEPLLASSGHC
Chain of Retinoic acid receptor alpha (Homo sapiens) (P10276 whole entry, looked up): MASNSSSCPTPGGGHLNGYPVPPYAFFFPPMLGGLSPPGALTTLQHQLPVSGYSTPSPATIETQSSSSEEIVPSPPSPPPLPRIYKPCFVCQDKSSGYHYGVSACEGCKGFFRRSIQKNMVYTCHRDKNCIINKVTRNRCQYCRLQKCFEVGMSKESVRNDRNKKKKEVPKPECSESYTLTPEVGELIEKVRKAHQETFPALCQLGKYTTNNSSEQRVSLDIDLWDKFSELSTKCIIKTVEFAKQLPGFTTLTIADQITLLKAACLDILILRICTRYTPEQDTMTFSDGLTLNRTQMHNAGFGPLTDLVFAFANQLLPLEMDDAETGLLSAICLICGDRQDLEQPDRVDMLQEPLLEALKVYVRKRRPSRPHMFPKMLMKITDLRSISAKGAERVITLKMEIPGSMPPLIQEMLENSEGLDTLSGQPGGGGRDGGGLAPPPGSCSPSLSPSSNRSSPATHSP

As for `O=P1(N(CCCl)CCCl)NCCCO1` (stereo not given), the outcome in test [1], in [2], in test [3], in test [4], in test [5] and in [6] was inactive. The outcome in test [7] and in test [8] was inactive.

As for `CSC(C)(C)C=NO`, the compound was classed as inactive in [1], in test [3], in test [4], in [5], in [9] and in test [6]. In addition, in test [7], the call was inactive.

`CC(Cc1ccc(OCC(=O)O)cc1)NCC(O)c1csc(C(F)(F)F)n1` (stereo not given): the compound was called inactive in test [1], in test [3], in [4], in test [5], in [9] and in [6]. The outcome in test [7] and in test [8] was inactive.

With `CCOc1ccc(C(C)(C)COCc2cccc(Oc3ccccc3)c2)cc1`, the compound was called inactive in [1], in test [2], in test [3], in [4], in [5] and in test [9]. The compound was classed as inactive in test [6] and in test [7].

Consider `ClC(Cl)c1ccccc1`, for which the outcome in [1], in test [2], in [3], in test [4], in test [6] and in test [7] was inactive. Also, the compound was called inactive in test [10].

As to `CCCCCCCc1ccc(O)cc1`, the call in [1], in [3], in [4], in test [5], in test [9] and in [6] was inactive. The compound was classed as inactive in test [7], in [8] and in test [10].

With `CCNc1nc(Cl)nc(NC(C)(C)C)n1`, the compound was classed as inactive in [1], in [3], in test [4], in test [9], in test [6] and in [7]. Also, the outcome in test [10] was inactive.

Take `CCCCN(CCCC)SN(C)C(=O)Oc1cccc2c1OC(C)(C)C2`: the compound was classed as inactive in test [1], in test [2], in test [3], in test [4], in test [6] and in [7]. Moreover, in test [8], the compound was called inactive. The AC50 in test [5] is 100 µM (active).

Turning to `O=C(O)C1C(C(=O)O)C2(Cl)C(Cl)=C(Cl)C1(Cl)C2(Cl)Cl` (stereo not given), the call in [1], in [3], in test [4], in test [5], in test [9] and in [6] was inactive. Besides, the result in test [7] and in [8] was inactive.

As to `O=C(O)C(Cl)Cl`, the outcome in [1], in test [2], in [3], in test [4], in test [5] and in test [9] was inactive. Moreover, the call in [6] and in [7] was inactive.

`CCC(C)(C)c1ccc(O)cc1`: the compound was called inactive in test [1], in test [3], in [9], in test [7] and in [8]. The half-maximal activity concentration (AC50) was 49 µM (active) in test [4] and 49.5 µM (active) in [6].

With `CCC1(c2ccccc2)C(=O)N=C(O)NC1=O` (stereo not given), the compound was called inactive in test [1], in test [2], in [3], in test [4], in test [5] and in test [9]. Also, the compound was classed as inactive in [6], in test [7] and in test [8].

Regarding `Nc1ccc2ccccc2c1`, the call in [1], in [2], in test [3], in test [4], in test [6] and in test [7] was inactive. Moreover, the outcome in test [8] and in test [10] was inactive.

Regarding `c1ccc(OP(Oc2ccccc2)Oc2ccccc2)cc1`, the outcome in test [1], in test [2], in test [3], in test [4], in test [5] and in test [6] was inactive. Further, the result in test [7] and in [8] was inactive.

As to `CCOS(=O)(=O)OCC`, the result in test [1], in test [3], in test [4], in test [6] and in test [7] was inactive.

Consider `Nc1ccc(Cl)cc1`, for which the compound was classed as inactive in test [1], in test [3], in test [4], in [5], in [6] and in [7].

Consider `CCCCc1ccccc1`, for which the compound was called inactive in test [1], in test [2], in [3], in test [4], in test [5] and in [9]. The result in [6], in test [7] and in test [8] was inactive.

`c1ccc2c(c1)Nc1ccccc1S2`: the result in test [1], in test [2], in test [3], in [5], in test [6] and in [7] was inactive. Besides, in test [10], the outcome was inactive. In addition, the AC50 in test [4] was 21.3 µM (active); in test [8], 41.7 µM (active).

`O=P(Oc1ccccc1)(Oc1ccccc1)Oc1ccccc1`: the compound was called inactive in [1], in [3], in [4], in test [9] and in test [7]. Also, the AC50 in test [6] was 52.6 µM (active); in test [8] it was 54 µM (active).

Consider `CCOC(=O)c1ccccc1C(=O)OCC`, for which the result in test [1], in test [2], in [3], in test [4], in test [6] and in test [7] was inactive. Moreover, the outcome in test [8] and in test [10] was inactive.

As for `CC(C)(C)OOC(C)(C)C`, the compound was called inactive in test [1], in test [2], in [3], in [4], in [5] and in test [9]. In addition, the compound was classed as inactive in test [6] and in test [7].

For `CCCCN(CCCC)N=O`, the call in test [1], in test [2], in test [3], in test [4], in test [5] and in [6] was inactive. The outcome in test [7] was inactive.

In the case of `Cc1cccc(N)c1`, the result in [1], in [2], in test [3], in test [4], in test [5] and in [6] was inactive. In addition, the compound was called inactive in test [7] and in test [8].

With `c1nc[nH]n1`, the compound was classed as inactive in test [1], in test [2], in test [3], in test [4], in test [5] and in test [9]. The compound was classed as inactive in test [6] and in [7].

With `Cc1ccc(N)cc1N`, the outcome in test [1], in test [2], in test [3], in test [4], in [6] and in test [7] was inactive. Moreover, the call in [8] was inactive. Further, in test [9], the AC50 was 5.24 µM (active).

Turning to `O=[N+]([O-])c1ccc(Cl)c(Cl)c1`, the result in test [1], in test [2], in test [3], in [4], in test [5] and in test [6] was inactive. Moreover, the call in [7], in test [8] and in test [10] was inactive.

For the compound `OCC1CO1` (stereo not given), the compound was called inactive in [1], in test [3], in [4], in test [5], in test [9] and in [6]. Also, the result in test [7] and in [8] was inactive.

Turning to `Cc1ccc([N+](=O)[O-])cc1C`, the compound was called inactive in test [1], in test [2], in test [3], in test [4], in test [9] and in test [6]. Moreover, the compound was called inactive in test [7], in [8] and in test [10].

`Nc1cc2c3c(c1)C(c1ccccc1)=N[C@@H](NC(=O)c1cccnc1)C(=O)N3CC2`: the result in [1], in [4], in [9] and in [6] was inactive. Also, the figures for the AC50 in [3] and in test [7] were 40.6 µM (active) and 145 µM (active), respectively.

Broadly, the AC50 is the concentration at which the activity in the assay is half-maximal.

For the origin of these results see PubChem BioAssay (EPA / NIEHS).
